Compound activity from PubChem.
PI4K2A inh – qHTS for small molecular inhibitors of PI4K2A; 420,000 tested, 0.13% active; AID 1346378, 2018; purified PI4K2A, ADP-Glo luminescence, 1 h; hits give low values; activity change, negative = inhibition, % at 76.9 µM; Phosphatidylinositol 4-kinase type 2-alpha (Homo sapiens), Q9BTU6; in the data active = activity change below about -50%; inconclusive = mostly about -30% to -49%
Target sequence (Q9BTU6 whole entry, looked up): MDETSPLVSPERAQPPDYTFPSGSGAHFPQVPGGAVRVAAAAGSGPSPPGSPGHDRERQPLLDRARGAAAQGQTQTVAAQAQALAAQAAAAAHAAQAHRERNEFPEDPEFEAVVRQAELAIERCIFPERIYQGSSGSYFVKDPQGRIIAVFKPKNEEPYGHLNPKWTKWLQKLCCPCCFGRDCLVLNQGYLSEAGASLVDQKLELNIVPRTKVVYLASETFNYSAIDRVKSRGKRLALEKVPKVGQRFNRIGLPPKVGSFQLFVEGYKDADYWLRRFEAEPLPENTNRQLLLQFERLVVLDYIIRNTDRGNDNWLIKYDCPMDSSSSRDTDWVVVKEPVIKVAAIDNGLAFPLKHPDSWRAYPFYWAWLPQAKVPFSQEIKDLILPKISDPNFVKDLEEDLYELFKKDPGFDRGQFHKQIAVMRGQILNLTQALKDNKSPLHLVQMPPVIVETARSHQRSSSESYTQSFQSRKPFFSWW
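ADP-Glo luminescence measured ADP generated by PI4K2A enzyme (4 ug/mL before mixing) with 1.2 mM PI substrate (pre-mix) and 300 microM ATP (pre-mix). Tris pH7.5 buffer with MgCl2, Triton X-100; 1 h reaction at ambient temperature.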
TrxR1 substrate – qHTS Assay for Substrates of Mammalian Selenoprotein Thioredoxin Reductase 1 (TrxR1): qHTS; AID 588456, 2011; Potency, µM (highest dose often 114 µM); 390,000 tested, 0.01% active; Thioredoxin reductase 1, cytoplasmic (Rattus norvegicus), O89049; purified TrxR1 substrate turnover, NADPH consumption readout; also: nearly all actives have a fitted effect of over 50% in size
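Rat TrxR1, dispensed at 90 nM, was prereduced with 400 uM NADPH (final) for 5 min at ~22 deg C, then incubated with compound 15 min before 400 uM selenite. A first-read NADPH fluorescence drop versus no-compound background flagged substrates.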
GALK inh – qHTS Assay for Inhibitors of Human Galactokinase (GALK); AID 1868, 2009; 270,000 tested, 0.007% active; Purified GALK, Kinase-Glo residual ATP luminescence; Potency, µM (titrated, usually from 57.5 µM), usual class: inhibitors; P51570
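GALK at 5 nM final was combined with compound, 35 uM ATP and 100 uM galactose in HEPES pH8.0 with MgCl2 and DTT. The reaction ran one hour at room temperature before luminescent ATP detection.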
TrxR1 inh-1 – qHTS Assay for Inhibitors of Mammalian Selenoprotein Thioredoxin Reductase 1 (TrxR1): qHTS | Thioredoxin reductase 1, cytoplasmic (Rattus norvegicus), O89049 | recombinant rTrxR1, NADPH fluorescence consumption, selenite substrate | Potency, µM (top dose mostly 114 µM), actives largely listed as inhibitors | 390,000 tested, 1% active; also: nearly all actives have a fitted effect of over 65% in size
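Rat TrxR1 (90 nM in the dispensed reagent) was pre-reduced with 400 uM NADPH for 5 min at room temperature, then incubated with compound for 15 min. After 400 uM selenite was added, NADPH fluorescence (Ex 340/Em 450 nm) was followed for 8 min.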
PKM2 act – qHTS Assay for Activators of Human Muscle isoform 2 Pyruvate Kinase; AID 1631, 2009; 260,000 tested, 0.34% active; Potency, µM (top dose mostly 57.5 µM), hits mostly activators; purified PKM2, Kinase-Glo ATP luminescence, activation; response scale: 0% is enzyme alone, no compound; Pyruvate kinase PKM (Homo sapiens), P14618; also: nearly all actives have a fitted effect of over 55% in size
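ATP formation by purified human PK-M2, quantified via coupled luciferase luminescence after 1 h at room temperature with 0.1 mM ADP and 0.5 mM PEP final.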
TRb SRC2 Alpha – Protein Interaction Secondary Assay for Inhibitors of the Interaction of Thyroid Hormone Receptor and Steroid Receptor Coregulator 2, Alpha Screen | AID 2444, 2010 | shares compounds with TrxR1 inh-1 | AlphaScreen TRb LBD-SRC2 peptide binding, luminescence | Potency, µM | 30 tested, 50% active; calls by dose curve
HepG2 viability – Cell Viability Secondary Assay for Inhibitors of the Interaction of Thyroid Hormone Receptor and Steroid Receptor Coregulator 2 | shares compounds with TrxR1 inh-1 | HepG2 viability, ATP luminescence (CellTiter-Glo), 72 h | 40 tested, 50% active | Potency, µM | AID 2447, 2010; calls by dose curve
AR SRC2 FP – Androgen Receptor Selectivity Assay for Inhibitors of the Interaction of Thyroid Hormone Receptor and Steroid Receptor Coregulator 2. AR-LBD Tx-SRC2-3 fluorescence polarization, 3 h. 25 tested, under 10 active. calls only. shares compounds with TrxR1 inh-1; call rule not given here
PPARg-DRIP2 inh – PPAR gamma Selectivity Assay For Inhibitors of the Interaction of Thyroid Hormone Receptor and Steroid Receptor Coregulator 2; PPARg LBD / Texas Red DRIP-2 peptide, fluorescence polarization, 3 h; 25 tested, under 10 active; shares compounds with TrxR1 inh-1; Potency, µM; calls by dose curve
VDR SRC2 FP – Vitamin D Receptor Selectivity Assay for Inhibitors of the Interaction of Thyroid Hormone Receptor and Steroid Receptor Coregulator 2 | shares compounds with TrxR1 inh-1 | VDR LBD/SRC2-3 peptide, fluorescence polarization, 3 h | Potency, µM | 25 tested, under 10 active; calls by dose curve
TRb-SRC2 FP Fluo – Secondary Confirmation Assay for Inhibitors of the Interaction of Thyroid Hormone Receptor and Steroid Receptor Coregulator 2, Fluorescein Fluoroprobe; shares compounds with TrxR1 inh-1; TRb LBD / fluorescein-SRC2 peptide, fluorescence polarization; AID 2487, 2010; Potency, µM; 20 tested, under 10 active; call rule not given here
GR inh – qHTS Assay for Inhibitors of Mammalian Selenoprotein Thioredoxin Reductase 1 (TrxR1): Counterassay in Glutathione Reductase (GR). shares compounds with TrxR1 inh-1. purified GR, DTNB reduction absorbance 405 nm kinetic. activity change, negative = inhibition, % at 57.1 µM. 55 tested, under 10 active. AID 652020, 2013
TrxR1 inh-2 – qHTS Assay for Inhibitors of Mammalian Selenoprotein Thioredoxin Reductase 1 (TrxR1): Hit Validation in Primary Screen. shares compounds with TrxR1 inh-1. recombinant TrxR1, NADPH fluorescence consumption, selenite substrate. Potency, µM, usual class: inhibitors. 55 tested, 50% active. AID 652023, 2013
TrxR1 insulin MOA – qHTS Assay for Inhibitors of Mammalian Selenoprotein Thioredoxin Reductase 1 (TrxR1): Insulin MOA Assay. shares compounds with TrxR1 inh-1. TrxR1 Trx-coupled insulin reduction, NADPH absorbance 340 nm. Potency, µM. 55 tested, 20% active;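 active = compounds with a measured potency under 100 micromolar; inconclusive = filed, but no rule given; inactive = potency at or above that, or unmeasurable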
TrxR1 inh-3 – qHTS Assay for Inhibitors of Mammalian Selenoprotein Thioredoxin Reductase 1 (TrxR1): DTNB Assay; purified TrxR1, DTNB reduction, A412; Potency, µM; 55 tested, 90% active; shares compounds with TrxR1 inh-1;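 active = a half-inhibiting concentration could be measured and was below 100 µM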
Numbers stand for hits; . = inactive; ? = inconclusive; / = no result given; ! = not active in a repeat. Compounds with a hit are over-represented: about 1.2% of the library has one in this group of screens. Unless noted, calls follow the shape of the dose curve; as a rule, active = well fitted curve in the direction sought with a large enough effect; inconclusive = small, poorly fitted or top-dose-only effect, or another doubt; inactive = no such curve, though single readings can be large; an effect the other way counts as inactive or inconclusive.

SMILES | PI4K2A inh | TrxR1 substrate | GALK inh | TrxR1 inh-1 | PKM2 act | TRb SRC2 Alpha | HepG2 viability | AR SRC2 FP | PPARg-DRIP2 inh | VDR SRC2 FP | TRb-SRC2 FP Fluo | others
COc1cc2c(NC3CCN(C(C)C)CC3)nc(N3CCCN(C)CC3)nc2cc1OCCOCCN(C)C | / | . | / | ? | / | / | / | / | / | / | /
Cc1c(Cl)cccc1NS(=O)(=O)c1ccccc1 | . | . | / | . | / | / | / | / | / | / | /
Cc1cccc(C(=O)Nc2nnc(S(=O)(=O)N(C)Cc3ccco3)s2)c1 | . | . | . | 44.7µM! | / | / | / | / | / | / | / | GR inh=.;TrxR1 inh-2=?;TrxR1 insulin MOA=?;TrxR1 inh-3=48.8µM
CS(=O)(=O)c1ccc(C(=O)OCC(=O)N2CCOCC2)cc1[N+](=O)[O-] | . | / | / | / | / | / | . | / | / | / | /
CCn1c(COc2ccc(Cl)cc2)nnc1SCC(=O)Nc1ccc(Oc2ccccc2)cc1 | . | / | / | / | / | / | / | / | / | / | /
Cc1cc(C(=O)OCC(=O)NC(=O)C2CCCCC2)ccc1[N+](=O)[O-] | / | . | / | . | / | . | ? | / | / | / | .
O=C(COC(=O)c1ccc(C(F)(F)F)cc1)NC(=O)C1CCCCC1 | / | . | / | . | / | . | . | / | / | / | .
CS(=O)(=O)c1ccc(C(=O)OCC(=O)NC(=O)C2CCCCC2)cc1[N+](=O)[O-] | . | . | . | 3.16µM | . | 0.6µM | 22.9µM | . | 22.4µM | . | 10.7µM
CC1(C)C2CCC1(C)C(NC(=O)COC(=O)c1ccc(S(C)(=O)=O)c([N+](=O)[O-])c1)C2 (stereo unspecified) | / | . | / | 3.55µM | / | 6.8µM | 23.4µM | . | . | 40µM | 3.3µM
Cn1c(=O)c(C(=O)CCl)c(N)n(Cc2ccccc2)c1=O | . | . | / | ? | . | / | / | / | / | / | /
Cc1ccccc1NC(=O)COC(=O)c1ccc(S(C)(=O)=O)c([N+](=O)[O-])c1 | . | . | . | 2.51µM | . | 27.5µM | ? | . | . | . | .
CC(=O)c1cccc(NC(=O)COC(=O)c2ccc(S(C)(=O)=O)c([N+](=O)[O-])c2)c1 | . | . | . | 1.58µM | . | 86.8µM | ? | . | . | 59.7µM | ?
COc1ccccc1C(=O)Nc1cccc(OCc2cc(=O)n3ccccc3n2)c1 | . | . | / | . | / | / | / | / | / | / | /
CC(=O)Nc1cccc(NC(=O)c2ccc(S(=O)(=O)NCc3ccco3)cc2)c1 | . | / | / | / | / | / | / | / | / | / | /
CN1c2ccccc2N(C)C1(C)c1cccc2ccccc12 | . | . | . | 50.1µM | . | / | / | / | / | / | / | GR inh=.;TrxR1 inh-2=?;TrxR1 insulin MOA=.;TrxR1 inh-3=4.44µM
CS(=O)(=O)c1ccc(C(=O)OC(C(=O)NC2C3CC4CC(C3)CC2C4)c2ccccc2)cc1[N+](=O)[O-] (stereo unspecified) | / | / | / | / | / | / | 10µM | / | / | / | /
CS(=O)(=O)c1ccc(C(=O)OCC(=O)Nc2ccc(OC(F)(F)F)cc2)cc1[N+](=O)[O-] | / | . | / | 3.55µM | / | 16.7µM | . | . | . | . | .
